The values that follow come from PubChem BioAssay AID1508636 (National Center for Advancing Translational Sciences (NCATS), 2021).

Records with an inconclusive call do not appear. A number with no mark means an inactive call. The source made the active and inactive calls. Calls come from the whole dose curve; as a rule, active = well fitted inhibition curve with a large enough effect; inconclusive = small, poorly fitted or top-dose-only effect; inactive = flat fitted curve, though single readings scatter. *1 amine or outer side, *2 acyl side, *3 side chain or, on linkers, in order; H or OH if unused. Where a SMILES comes first, the peptide text is derived from it. Bridges are numbered along the chain shown (N, C = ends). Roman numbers before positions name the chains, in order. [ ]: non-standard residue; d: D form. ξ: configuration not given here. Actinocin(9to1) = Cc1c2oc3c(C)ccc(C(=O)[*:1])c3nc-2c(C(=O)[*:2])c(N)c1=O; ξNMeV = CNC(C(=O)O)C(C)C; ξV = CC(C)C(N)C(=O)O; Sar = CNCC(=O)O

ATP-dependent translocase ABCB1 (Homo sapiens), sequence (P08183 whole entry, looked up): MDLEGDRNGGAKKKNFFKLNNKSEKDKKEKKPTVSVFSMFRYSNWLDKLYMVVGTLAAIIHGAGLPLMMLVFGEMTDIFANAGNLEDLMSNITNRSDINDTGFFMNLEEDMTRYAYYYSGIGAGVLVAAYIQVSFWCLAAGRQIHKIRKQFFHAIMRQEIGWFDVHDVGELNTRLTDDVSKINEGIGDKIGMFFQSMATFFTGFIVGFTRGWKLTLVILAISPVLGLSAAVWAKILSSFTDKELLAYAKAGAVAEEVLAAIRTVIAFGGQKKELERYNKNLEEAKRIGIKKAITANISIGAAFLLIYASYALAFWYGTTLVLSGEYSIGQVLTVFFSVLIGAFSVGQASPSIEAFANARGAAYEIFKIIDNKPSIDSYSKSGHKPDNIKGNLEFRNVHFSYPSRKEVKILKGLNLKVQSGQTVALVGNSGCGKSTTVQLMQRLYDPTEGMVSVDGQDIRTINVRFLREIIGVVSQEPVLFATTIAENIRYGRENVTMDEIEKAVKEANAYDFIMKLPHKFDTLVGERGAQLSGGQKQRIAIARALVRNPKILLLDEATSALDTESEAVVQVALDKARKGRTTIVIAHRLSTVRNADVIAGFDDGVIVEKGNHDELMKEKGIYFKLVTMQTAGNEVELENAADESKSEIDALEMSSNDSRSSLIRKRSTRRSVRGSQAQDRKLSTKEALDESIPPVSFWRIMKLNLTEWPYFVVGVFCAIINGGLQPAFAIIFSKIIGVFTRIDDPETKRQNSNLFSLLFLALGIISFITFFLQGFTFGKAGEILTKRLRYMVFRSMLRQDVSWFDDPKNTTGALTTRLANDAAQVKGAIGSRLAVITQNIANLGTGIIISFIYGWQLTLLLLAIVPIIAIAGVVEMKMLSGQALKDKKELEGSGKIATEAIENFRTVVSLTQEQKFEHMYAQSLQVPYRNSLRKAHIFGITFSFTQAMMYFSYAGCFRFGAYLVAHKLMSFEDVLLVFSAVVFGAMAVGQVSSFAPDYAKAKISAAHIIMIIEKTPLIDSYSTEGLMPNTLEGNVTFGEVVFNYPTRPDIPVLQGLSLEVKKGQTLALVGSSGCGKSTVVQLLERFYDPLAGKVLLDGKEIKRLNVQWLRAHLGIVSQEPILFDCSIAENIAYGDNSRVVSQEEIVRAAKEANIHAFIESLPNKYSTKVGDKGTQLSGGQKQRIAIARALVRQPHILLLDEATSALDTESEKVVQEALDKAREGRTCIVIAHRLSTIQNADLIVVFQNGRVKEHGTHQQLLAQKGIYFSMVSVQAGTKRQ

The target of this test is ATP-dependent translocase ABCB1 (Homo sapiens) (UniProt P08183). The experiment in a line: qHTS for characterization and localization of zebrafish homologs of the human ABCB1 multidrug transporter: P-gp overexpressing MDR-19 cells. The conditions noted are these: MDR-19 cells overexpressing P-gp, CellTiter-Glo luminescence viability, 72 h; series mostly up to 46.1 µM; activity change, negative = inhibition: at the top concentration. In short, it runs like this:
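About 90 known P-gp substrates were titrated onto four cell lines: vector control, MDR-19 (human P-gp) and zebrafish Abcb4 or Abcb5 transfectants. After 72 h, ATP luminescence (CellTiter-Glo) gave curves; cytotoxic required AC50 < 10 uM, >50% response and inhibitory curve class.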
For the compound `CC(=O)C1(O)Cc2c(O)c3c(c(O)c2C(OC2CC(N)C(O)C(C)O2)C1)C(=O)c1c(O)cccc1C3=O` (stereo not drawn), the Potency is 0.148 µM (active).

With `Cc1c2oc3c(C)ccc(C(=O)N[C@@H]4C(=O)NC(C(C)C)C(=O)N5CCC[C@H]5C(=O)N(C)CC(=O)N(C)C(C(C)C)C(=O)O[C@@H]4C)c3nc-2c(C(=O)N[C@@H]2C(=O)NC(C(C)C)C(=O)N3CCC[C@H]3C(=O)N(C)CC(=O)N(C)C(C(C)C)C(=O)O[C@@H]2C)c(N)c1=O` (stereo partly drawn) (I: T[ξV]P[Sar][ξNMeV] / II: T[ξV]P[Sar][ξNMeV]; ester I:1-I:C, II:1-II:C; linker I:N-II:N via Actinocin(9to1)), the Potency was 0.469 µM (active).

Take `C#Cc1cccc(Nc2ncnc3cc(OC)c(OCCCCCCC(=O)NO)cc23)c1`: the Potency is 14.8 µM (active).

For `CC(C)(C)c1cnc(CSc2cnc(NC(=O)C3CCNCC3)s2)o1`, the Potency is 24.1 µM (active).

In the case of `Cc1ccc(C(=O)N(CCCN)C(c2nc3cc(Cl)ccc3c(=O)n2Cc2ccccc2)C(C)C)cc1` (stereo not drawn), the Potency is 14.8 µM (active).

Regarding `CCCCc1nc2cc(C=CC(=O)NO)ccc2n1CCN(CC)CC`, the Potency was 5.26 µM (active).

Regarding `CCN(CCCO)CCCOc1ccc2c(Nc3cc(CC(=O)Nc4cccc(F)c4)[nH]n3)ncnc2c1`, the “activity change, negative = inhibition” value was -4.66%.

Regarding `COC(C(=O)N1Cc2[nH]nc(NC(=O)c3ccc(N4CCN(C)CC4)cc3)c2C1)c1ccccc1` (stereo not drawn), the “activity change, negative = inhibition” value was -7.32%.

As for `CCC(C)C(=O)OC1CC(O)C23C4OCC5(C(O)CC2C1(C)C(O)O4)C3C(=O)C(O)C1(C)C(O)(c2ccoc2)CC2OC251` (stereo not drawn), the “activity change, negative = inhibition” value was 3.34% [at 15.2 µM].

As to `COc1cc(C(=O)NC2CCN(C)CC2)ccc1Nc1ncc2c(n1)N(C1CCCC1)CC(F)(F)C(=O)N2C`, the Potency is 3.32 µM (active).

Turning to `CCn1c(-c2nonc2N)nc2c(C#CC(C)(C)O)ncc(OC[C@H]3CCCNC3)c21`, the “activity change, negative = inhibition” value was -13.1%.

Consider `CCS(=O)(=O)c1cccc(-c2cc(C(=O)NC3CCN(C)CC3)c(C)c3[nH]c4ncc(C)cc4c23)c1`, for which the “activity change, negative = inhibition” value was -8.71%.

In the case of `CCc1cccc(CC)c1NC(=O)N1Cc2[nH]nc(NC(=O)c3ccc(N4CCN(C)CC4)cc3)c2C1`, the “activity change, negative = inhibition” value is 3.47%.
